We go through 37 molecules from ChEMBL document CHEMBL1157539, “Thousands of chemical starting points for antimalarial lead identification” (Nature, 2010).

Structures are written as SMILES.

In the assay the test system is HepG2. As to the kind of experiment: GSK_TCMDC: Percent inhibition of human HepG2 cell line. Test compounds present at 10uM. In kind it is functional.
On to `Cc1noc(-c2cccs2)c1C(=O)NCCc1cccc(Cl)c1`, for which the Inhibition (as a rule, the share of the control response that was lost under treatment) was 0%.

Molecule `CC(C)(C)c1ccc(NC(=O)c2cccc(CN3CCCN(Cc4ccsc4)CC3)c2)cc1.O=C(O)C(F)(F)F` showed an Inhibition of 33%.

`COc1ccc(C2NCCc3c2[nH]c2ccccc32)cc1CN1CCN(c2ccc(F)cc2)CC1.Cl` (configuration not stated) came in with an Inhibition of 37%.

`Cc1ccc(Nc2nc(C)cc(N3CCN(c4ccccc4)CC3)n2)cc1` yielded an Inhibition of 4%.

As to `C#CCN(Cc1ccc2[nH]c(N)nc(=O)c2c1)c1ccc(C(=O)N[C@@H](CCC(=O)O)C(=O)O)cc1`, the Inhibition was 45%.

`Cc1nc(-c2cccc3c(NC(=O)N4CCc5cc6nccc(N7CCN(C)CC7)c6cc54)cccc23)no1.Cl` returned an Inhibition of 45%.

Turning to `CN(CCO)Cc1cccc(-c2ccc(NC(=O)c3cccc(C#N)c3)cc2)c1.O=C(O)C(F)(F)F`, the Inhibition was found to be 23%.

For the molecule `O=c1cc(NCCCNCc2ccccc2-c2ccccc2)[nH]c2ccccc12`, the Inhibition turned out to be 0%.

For `COC(=O)[C@@H](NC(=O)[C@H](Cc1ccc(OC)c(OC)c1)Nc1ccc(C#N)c2ccccc12)c1ccc(O)cc1.O=C(O)C(F)(F)F`, the Inhibition was 6%.

As to `O=[N+]([O-])c1ccc2nccnc2c1`, the Inhibition is given as 0%.

As for `O=C(Nc1ccc(Cl)cc1)NC1CCN(CCCCCNC(=O)C2CC2c2ccc(Cl)c(Cl)c2)CC1` (configuration not stated), the Inhibition came to 51%.

With `CCCCCN1CCC(NS(=O)(=O)c2cccc(C(=O)Nc3ccc(C(F)(F)F)cc3)c2)C1.O=C(O)C(F)(F)F` (configuration not stated), the Inhibition is 45%.

`COc1cccc2c(N/N=C/c3ccc([N+](=O)[O-])cc3)ccnc12` registered an Inhibition of 25%.

Molecule `Cc1cc(N[C@@H](Cc2ccccc2)C(=O)NCCOc2ccccc2)nc(NCc2ccccc2C)n1.O=C(O)C(F)(F)F` yielded an Inhibition of 32%.

The molecule `Cc1cccc(NC(=O)c2ccc(C(=O)NC3CCN(CC4CCCCC4)CC3)cc2)c1.O=C(O)C(F)(F)F` showed an Inhibition of 14%.

As to `NCCNS(=O)(=O)c1ccc(-c2ccnc3[nH]c(-c4ccncc4)cc23)cc1.O=C(O)C(F)(F)F`, the Inhibition is recorded as 0%.

With `CCOC(=O)c1nc(-c2cc(Cl)nc(Cl)c2)[nH]c1NC(=S)NCc1ccc(NS(C)(=O)=O)cc1`, the Inhibition came to 0%.

The molecule `COc1ccc(Cn2c(Nc3cccc(C(F)(F)F)c3)nc3cc(C(=O)NC(C)C)cnc32)cc1Cl` displayed an Inhibition of 0%.

For the molecule `CC(O)CNc1nc2ccccc2n1CC(=O)Nc1cccc(C(=O)Nc2cccc(C(F)(F)F)c2)c1` (configuration not stated), the Inhibition was 2%.

For `CCC(C)NC(=O)Nc1ccc(-c2cccc(-c3nc4cccc(C)c4[nH]3)c2)cc1` (configuration not stated), the Inhibition was determined as 55%.

In turn, `CCC1(CC)C(=O)N=C(N2CCCCC2)N(C)C1=O` came in with an Inhibition of 0%.

Molecule `COc1ccc(C(=O)Nc2cc(Br)c3c(c2)CNCC3)cc1C(F)(F)F.Cl` gave an Inhibition of 13%.

For `Cl.O=C(NCCCCN1CCC(O)(c2ccc(Cl)cc2)CC1)c1ccc(Br)cc1`, the Inhibition is 41%.

`Cn1ccnc1CNC(=O)c1ccc(-c2cccc(-c3nc4cc(C(F)(F)F)ccc4[nH]3)c2)cc1` returned an Inhibition of 20%.

Molecule `O=C(Nc1cccc(F)c1)N1CCC(CN2CCOC(c3ccccc3)(c3ccccc3)C2)CC1` registered an Inhibition of 12%.

On to `CCOc1ccc2c(=NN=Cc3cccc(Cl)c3)cc(C)[nH]c2c1`, for which the Inhibition came to 0%.

Turning to `COc1ccc2c(=NN=Cc3cccc(Cl)c3)cc(C)[nH]c2c1`, the Inhibition is given as 3%.

Turning to `Cl.O=C(Nc1cccc2ccccc12)N1CCc2cc3nccc(N4CCN5CCC[C@H]5C4)c3cc21`, the Inhibition is reported as 11%.

As for `Nc1c(Cl)cc(C(O)CNCCCCCCOCCC=C2CCOCC2)cc1Cl` (configuration not stated), the Inhibition is 7%.

In turn, `O=C(NC1CCN(Cc2ccccc2)CC1)c1ccc(-c2nc3cc(Cl)c(F)cc3[nH]2)s1` gave an Inhibition of 28%.

The molecule `O=C(NC1CCN(Cc2ccccc2)CC1)c1cc(C(=O)NC2CCN(Cc3ccccc3)CC2)cc(C(=O)NC2CCN(Cc3ccccc3)CC2)c1` returned an Inhibition of 13%.

In turn, `Clc1ccc(CNc2ccnc(NCc3ccc4c(c3)OCCCO4)n2)c(Cl)c1` showed an Inhibition of 50%.

`Cc1cc(C2CCN(CCCCNC(=O)c3ccc(-c4ccc(C#N)cc4)cc3)CC2)c(C)cc1OCCO` displayed an Inhibition of 20%.

As to `O=C(Nc1ccc(Cl)cc1)N[C@H]1CCN(CCCCCNC(=O)C2CC2c2ccc(Cl)c(Cl)c2)C1` (some centres not stated), the Inhibition came to 24%.

`O=C(NCCCN1CCCCC1)c1ccc(Nc2nccc(Nc3ccc(Oc4ccccc4)cc3)n2)cc1` gave an Inhibition of 30%.

With `Oc1cc(Nc2ccnc3cc(-c4cccc(CN5CCCCC5)c4)ccc23)c(F)cc1Cl`, the Inhibition is recorded as 21%.

Molecule `CN(C)CCOc1cc(NC(=O)Nc2ccc3c(c2)CCCC3=O)ccc1I` yielded an Inhibition of 29%.
